Bioassay records: PubChem, National Center for Advancing Translational Sciences (NCATS)
Hits are enriched below; roughly 2.8% of the tested compounds scored in any of these assays.
KDM5B inhibitor – blocks human KDM5B histone demethylase activity. KDM5B demethylase, FDH-coupled NADH fluorescence (FDH is formaldehyde dehydrogenase). Potency, µM (doses to about 57.7 µM), most hits filed as inhibitors. actives 2.6% (n = 220,000). AID 1347165; active = well fitted inhibition curve with a large enough effect; inconclusive = small, poorly fitted or top-dose-only effect; inactive = no such curve, though single readings can be large or run the other way; also: nearly all actives have a fitted effect of over 70% in size
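Measured: NADH fluorescence change, 30 min, RT. System: KDM5BΔAP 200 nM final, H3K4me3 peptide, α-KG, Fe(II), ascorbate, NAD⁺ plus FDH, pH 7.5 HEPES. Compounds: titrated, 10 min pre-incubation with enzyme.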
IP6K1 inhibitor – blocks human inositol hexakisphosphate kinase 1; AID 1645851; activity change, % (series mostly up to about 58 µM); IP6K1 kinase, ADP-Glo luminescence, 2 h; stronger effect = lower value; actives 0.81% (n = 140,000); in the data active = activity change below about -25%
Target sequence (Q92551 whole entry, looked up): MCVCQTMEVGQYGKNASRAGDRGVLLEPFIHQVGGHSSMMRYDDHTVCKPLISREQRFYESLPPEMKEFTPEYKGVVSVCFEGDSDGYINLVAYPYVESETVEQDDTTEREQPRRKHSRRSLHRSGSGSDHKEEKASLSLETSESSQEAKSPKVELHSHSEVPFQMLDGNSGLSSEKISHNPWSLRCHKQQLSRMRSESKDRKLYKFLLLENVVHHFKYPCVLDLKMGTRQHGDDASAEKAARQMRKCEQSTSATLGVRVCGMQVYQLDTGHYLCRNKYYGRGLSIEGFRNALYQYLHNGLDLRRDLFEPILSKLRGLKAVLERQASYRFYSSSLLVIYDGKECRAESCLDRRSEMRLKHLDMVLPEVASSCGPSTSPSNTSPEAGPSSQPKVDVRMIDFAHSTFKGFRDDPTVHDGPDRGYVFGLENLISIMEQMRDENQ
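ADP-Glo luminescence measures ADP made by human IP6K1 during a 2 h RT reaction with ATP/IP6 (mix at 1.3 mM/130 uM); top library doses 57.5 and 19.1 uM final.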
Numbers stand for hits; n = inactive; u = inconclusive; x = not tested or not shown; ! = a repeat was not active.

SMILES	KDM5B inhibitor	IP6K1 inhibitor
Cc1ccccc1CN1Cc2nc(Nc3ccccc3)ccc2OCC1=O	u	n
COC(=O)N1CCN(C(=O)c2ccc(-c3ccc(OC)nn3)cc2)CC1	x	n
NC(=O)C1CCN(c2cc(-c3noc([C@@H]4CCCN4Cc4cccnc4)n3)ccn2)CC1	39.8µM	n
Cc1cn2nc(C(=O)Nc3ccccc3F)cc2c(N(C)Cc2ccccc2)n1	22µM	n
COc1ccc(CN2CCNc3cnc(OCc4cccnc4)cc3C2)cc1	28µM	n
COc1ncc(-c2cc(C(=O)NCc3c(C)cc(C)[nH]c3=O)c3c(c2)N(C(C)C)CCO3)cn1	n	n
Cc1ccc2c(Cl)c(C(=O)NC(C)c3ccncc3)sc2c1 (stereo unspecified)	n	x
O=C(Cc1cccs1)N1CCC(Nc2cccnc2)C1 (stereo unspecified)	n	n
COCCCn1c(C)cc(C(=O)COc2ccc3ccc(=O)oc3c2)c1C	n	x
COCCNC(=O)c1cc(-c2ccccn2)nc2ccccc12	n	x
COc1ccc(CNC(=O)c2cc(-c3ccccc3C(F)(F)F)nc3c2cnn3C)cc1	x	n
O=C(Cc1ccccn1)NCCNC(=O)c1ccc(-c2cncnc2)cc1	x	n
Cc1cc(C)cc(NC(=O)CSc2nccn2-c2ccccc2)c1	n	n
O=C(O)CCn1ncc2cc(OC3CCN(C(=O)Oc4ccccc4Cl)CC3)ccc21	n	n
CN(C)C[C@@H]1CN(c2ncccn2)C[C@H]1NC(=O)c1c(F)cccc1F	32µM	n
CCN(CC)c1ccc(C(=O)NCc2nnc3cc(-c4nc(C5CC5)no4)ccn23)cc1	u	n
Cc1noc(-c2cccn3c(CNC(=O)c4cccc(N(C)C)c4)nnc23)n1	u	n
Cc1ccc(NC(=O)C2CCCN(c3ccnc4ccnn34)C2)cc1 (stereo unspecified)	x	n
COc1ccccc1-c1ccc(CN2CCC(N[S+](=O)([O-])c3ccccc3)C2)cc1 (stereo unspecified)	x	n
O=C(Nc1ccc(N2CCOCC2)cc1)[C@H]1CN(Cc2ccccc2)C[C@H]1C(=O)O	n	n
O=C1CC2(CCN(C(=O)c3ccccc3)CC2)Oc2ccccc2N1	n	n
O=C(/C=C/c1ccccc1)Oc1ccc(Br)cc1	n	x
Cn1ncc2c(C(=O)NCC(F)(F)F)cc(-c3ccccc3C(F)(F)F)nc21	x	n
Cc1cc2c(-c3ccccc3C)nc(-c3c(C)noc3C)cc2[nH]1	32µM	n
CN1CC2(CCCN(CC3CC3)C2)c2cc(C(=O)N3CC(O)C3)ccc21 (stereo unspecified)	u	n
SMILES	KDM5B inhibitor	IP6K1 inhibitor
O=C(N[C@@H]1CN(c2ncccn2)C[C@H]1CO)c1ccc(F)cc1	u	n
CC1(COc2ccc3[nH]ccc3c2)COc2ccc(C(=O)NCC3CCOCC3)cc2N1 (stereo unspecified)	u	n
CC(CCc1ccccc1)NC(=O)c1cc(=O)c2ccccc2o1 (stereo unspecified)	n	x
Cc1cc(C)c(CNC(=O)c2cc(-c3ccccc3F)cc3c2OCCN3C(C)C)c(=O)[nH]1	32µM	n
O=C(Nc1cc(-c2ccccn2)nn1-c1ccccc1)c1cccc(Br)c1	x	n
Cc1ccc(C(=O)N2CCCC(c3nn[nH]n3)C2)cn1 (stereo unspecified)	22.4µM	n
COc1cc(OC)c(C(=O)OCC(=O)Nc2c(C(C)C)cccc2C(C)C)cc1OC	n	x
Cc1ccccc1CNC(=O)c1cc2cccc3c2n1CC(C)S3 (stereo unspecified)	u	n
COCCN1C(=O)c2ccccc2C(C(=O)NCCc2ccc(F)cc2)C12CCCC2 (stereo unspecified)	28.2µM	n
COc1cc2c(cc1OC)C(C[C@H]1CN(S(=O)(=O)c3cccs3)CC[C@H]1CC(=O)O)=NCC2	28µM	n
C=CC(C)(O)CC/C=C(\C)COC1O[C@H](CO)[C@@H](O)[C@H](O)[C@H]1O (stereo partly specified)	x	-34
CCc1noc(-c2ccn3c(CNC(=O)Cc4ccc(Cl)cc4)nnc3c2)n1	u	n
O=C(NNC(=O)C1CCCC1)c1ccc(Br)cc1	n	x
CC(C)c1nccn1CCCNC(=O)c1ccc(NC2CCC(O)CC2)nc1 (stereo unspecified)	28µM	n
COc1ccc(-c2ccc(C(=O)N3CCC(NC(=O)N4CCOCC4)CC3)cc2)nn1	x	n
C#CCNC(=O)c1nc(-c2ccc(Cl)cc2)c2ccccn12	32µM	n
CC1=C[C@@H](CNC2CCOCC2)[C@H](C(C)C)C[C@H]1Cc1nc2ccc(Cl)cc2[nH]1	n	n
O=C(Nc1ccccc1C(F)(F)F)c1ccc(Cl)c(Cl)c1	n	x
Cn1ccc(NC(=O)c2ccc3c(c2)NC(C)(CCCCc2ccccc2)CO3)n1 (stereo unspecified)	32µM	n
Cc1ccc(NC(=O)C2(CCO)CCN(c3ncccn3)C2)cc1 (stereo unspecified)	28.2µM	n
Cc1ccccc1-c1nccn2c(C3CN(Cc4ccc(O)cc4)C3)ncc12	u	n
CC(C)N(C)C(=O)c1ccc(Cl)c(NC(=O)C2(C)CC2(Cl)Cl)c1 (stereo unspecified)	n	x
CC1CCN(CCCNCc2ccccc2)CC1	n	x
COc1ccccc1CCC(=O)N[C@@H]1CN(c2ncccn2)C[C@H]1CO	17.8µM	n
COCCNc1ccc(-c2noc([C@@H]3CCCN3C3CCOCC3)n2)cn1	u	n
SMILES	KDM5B inhibitor	IP6K1 inhibitor
Brc1ccc(CN2CCC(c3nc4ncccc4[nH]3)C2)cc1 (stereo unspecified)	20µM!	n
Cc1nc(-c2cccc(N3CC(C(=O)NC4CCCCC4)CC3=O)c2)no1 (stereo unspecified)	n	x
CN(C)c1ccc(-c2nnnn2[C@H]2CO[C@H]3[C@@H]2OC[C@H]3OCc2ccccc2)cc1	32µM	n
O=C(Nc1ccc(F)cc1)C1CC(=O)N(C2CC2)C1 (stereo unspecified)	n	x
Cc1ccc(NC(=S)NCCC2=CCCCC2)cc1F	n	x
CCOC(=O)C(Cc1cccc(N2CCN([S+](=O)([O-])c3ccccc3F)CC2)c1)OC (stereo unspecified)	x	n
Cc1noc(C)c1-c1cnc2[nH]cc(CC(=O)NCc3cccnc3)c2c1	35µM	n
CC(=O)N1CCCC2(C1)CN(C)c1ccc(C(=O)NCC(F)(F)F)cc12 (stereo unspecified)	u	n
NC1CCCCN(C(=O)CCc2nc3ccccc3[nH]c2=O)C1 (stereo unspecified)	u	n
Cc1cn2nc(C(=O)NCc3cccc(Cl)c3)cc2c(N(C)Cc2ccccc2)n1	25µM	n
COc1ccc(OC)c(CN2CCNc3cnc(-c4ccccc4)cc3C2)c1	31.6µM	n
COc1ncc(-c2cc3c(nc2OC)nc(CCc2ccccc2)n3C)cn1	n	n
COCCNc1ncc(-c2cccc(N[S+](C)(=O)[O-])c2)c2c1OCC2	35µM	n
COc1ccc(-c2cc3c(=O)n(CCNC(=O)c4cccc(OC)c4OC)ccn3n2)cc1	25µM	n
COCCNc1nc2cc(C(=O)N[C@@H]3CC[C@@H](N)C3)ccc2n1C	22.4µM	n
Cn1ncc2c(C(=O)NCc3ccc(F)cc3)cc(-c3cccc(F)c3)nc21	x	n
Cc1ccc(C(=O)NC(O)C(=O)c2ccc(C)cc2)cc1 (stereo unspecified)	n	x
